Assay results reported in PubChem BioAssay (NCATS).
“And” between values parts separate entries of the source, which are not always exact repeats. Equal entries are not always repeated. Results filed as inconclusive are left out. A number with no mark means an inactive call. The source made the active and inactive calls. Calls follow the shape of the dose curve; as a rule, active = well fitted curve in the direction sought with a large enough effect; inconclusive = small, poorly fitted or top-dose-only effect, or another doubt; inactive = no such curve, though single readings can be large; an effect the other way counts as inactive or inconclusive.

How the values were obtained:
JEG-3 = test: Primary qHTS to identify gynecologic anti-cancer compounds using libraries of approved drugs and bioactive compounds (AID 1345084); conditions: Gynecologic cancer cell panel viability, ATPlite luminescence, 48 h; series mostly up to 57.5 µM; also: nearly all actives have a fitted effect of over 55% in size
Procedure, shortened: (§1)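 Measured: luminescence after ATPlite addition (15 min, RT). Exposure: 48 h, 37 C, 5% CO2.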

PA-1 = test: as above; conditions: Gynecologic cancer cell panel viability, ATPlite luminescence, 48 h; series mostly up to 57.5 µM
Procedure, shortened: as §1

SKOV3 = test: as above; conditions: Gynecologic cancer cell panel viability, ATPlite luminescence, 48 h; series mostly up to 57.5 µM
Procedure, shortened: as §1

Tov112D = test: as above; conditions: Gynecologic cancer cell panel viability, ATPlite luminescence, 48 h; series mostly up to 57.5 µM
Procedure, shortened: as §1

OV90 = test: as above; conditions: Gynecologic cancer cell panel viability, ATPlite luminescence, 48 h; series mostly up to 57.5 µM
Procedure, shortened: as §1

Tov-21-G = test: as above; conditions: Gynecologic cancer cell panel viability, ATPlite luminescence, 48 h; series mostly up to 57.5 µM
Procedure, shortened: as §1

[1] = qHTS assay to identify inhibitors of the type 1 interferon - major histocompatibility complex class I in skeletal muscle: Counter screen cell viability and HiBit confirmation (AID 1347412); conditions: iHSKM muscle cells + IFN-b, HiBiT or CellTiter-Glo, 24 h; for activity change, negative = inhibition: at 45.9 µM (top of the series); as to all read-outs here: nearly all actives have a fitted effect of over 60% in size
Procedure, shortened: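 CRISPR HLA-B*08:01-HiBit immortalized human myoblasts (C25cl48) stimulated with 4 ng/ml IFN-beta and compounds (12-point 1:3, top 46 uM final) for 24 h at 37 C. Duplicate plates read by HiBit lytic luminescence or CellTiter Glo ATP.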

[2] = Drug repurposing screens with cells derived from glioblastoma tumor samples (AID 1345199); conditions: GBM patient neurospheres viability, ATP luminescence, 48 h; also: nearly all actives have a fitted effect of over 40% in size
Procedure, shortened: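 Four patient lines of CD133+ GBM neurospheres were screened at several concentrations; hits were retested in those lines plus three slower-growing GBM lines, using 48-hour treatment and ATP-based viability.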
% is scaled to controls: 0 for no effect and ±100 for the full control effect; potency is read from the fitted curve at half-maximal effect.

## CC1COC2(CCN(c3nc(=O)c4cc(C(F)(F)F)cc([N+](=O)[O-])c4s3)CC2)O1 (stereo not drawn)
JEG-3
  Potency: inactive
PA-1
  Potency: inactive
SKOV3
  Potency: inactive
Tov112D
  Potency: inactive

## Cc1nc(N)ncc1-c1nc(N2CCOCC2)c2sc(C(C)(C)O)cc2n1
OV90
  Potency: 3.55 µM (active)
PA-1
  Potency: 7.94 µM (active)
SKOV3
  Potency: 2.82 µM (active)
Tov-21-G
  Potency: 7.94 µM (active)

## CNc1nccc(-c2cccnc2Oc2cc(C(=O)Nc3cccc(C(F)(F)F)c3)ccc2C)n1
JEG-3
  Potency: inactive
SKOV3
  Potency: 28.2 µM (active)
Tov-21-G
  Potency: 28.2 µM (active)

## O=C(O)c1ccc2c(c1)nc(Nc1cccc(Cl)c1)c1ccncc12
JEG-3
  Potency: inactive
Tov-21-G
  Potency: 22.4 µM (active)

## Cc1ccc(C(N)=O)cc1Nc1nccc(-c2cn(C(C)C)c3cnccc23)n1
JEG-3
  Potency: inactive
OV90
  Potency: 17.8 µM (active)
Tov-21-G
  Potency: 14.1 µM (active)
Tov112D
  Potency: 17.8 µM (active)
[1]; HiBiT
  Potency: 2.49 µM (active)
[1]; Viability
  activity change, negative = inhibition: 26.3%

## COc1cccc(-c2ccc(NC(=O)C3=C(C(=O)O)CCC3)c(F)c2)c1
OV90
  Potency: inactive

## Cc1cnc(Nc2ccc(F)cc2Cl)nc1-c1c[nH]c(C(=O)N[C@H](CO)c2cccc(Cl)c2)c1
JEG-3
  Potency: inactive
PA-1
  Potency: 31.6 µM (active)
Tov-21-G
  Potency: 28.2 µM (active)

## COc1cc(Nc2ncc(F)c(Nc3ccc4c(n3)N(COP(=O)(O)O)C(=O)C(C)(C)O4)n2)cc(OC)c1OC
OV90
  Potency: 12.6 µM (active)
PA-1
  Potency: 11.2 µM (active)
SKOV3
  Potency: 10 µM (active)
Tov-21-G
  Potency: 14.1 µM (active)

## CS(=O)(=O)c1ccc(-c2cnc(N)c(C(=O)Nc3ccccc3)n2)cc1
JEG-3
  Potency: inactive
OV90
  Potency: inactive
Tov-21-G
  Potency: 8.91 µM (active)
Tov112D
  Potency: inactive

## CC(=O)Nc1nc(C)c(-c2ccc(Cl)c(S(=O)(=O)NCCO)c2)s1
JEG-3
  Potency: inactive
PA-1
  Potency: 15.8 µM (active)
SKOV3
  Potency: 11.2 µM (active)

## Cc1cc(Nc2cc(N3CCN(C)CC3)nc(Sc3ccc(NC(=O)C4CC4)cc3)n2)n[nH]1
JEG-3
  Potency: inactive
Tov-21-G
  Potency: inactive

## COc1ccc(OC)c(-c2nnc3ccc(-c4ccc(OC)c(O[C@@H]5CCOC5)c4)nn23)c1
OV90
  Potency: inactive

## Cc1nc2ccc(CN(C)c3ccc(C(=O)N[C@@H](CCC(=O)O)C(=O)O)s3)cc2c(=O)[nH]1
JEG-3
  Potency: 0.631 µM (active)
SKOV3
  Potency: inactive
Tov112D
  Potency: 0.316 µM (active)
[2]; at 45.9 µM (top of the series), tumour line D
  activity, negative = cell killing: -5.32% and -11.6%
[2]; at 46.1 µM (top of the series), tumour line C
  activity, negative = cell killing: 0.947% and 1.27%

## CNC(=O)c1c(F)cccc1Nc1nc(Nc2cc3c(cc2OC)CCN3C(=O)CN(C)C)nc2[nH]ccc12
JEG-3
  Potency: inactive
OV90
  Potency: inactive
Tov-21-G
  Potency: inactive
Tov112D
  Potency: inactive
[1]; Viability
  Potency: 24.9 µM (active)

## Cc1cc(N2CCOCC2)cc2[nH]c(-c3c(NC[C@@H](O)c4cccc(Cl)c4)cc[nH]c3=O)nc12
JEG-3
  Potency: inactive
PA-1
  Potency: 14.1 µM (active)
SKOV3
  Potency: 14.1 µM (active)
[1]; HiBiT
  Potency: 6.25 µM (active)

## Cc1cc(CN2CCN(c3c(Br)cnc4nc(-c5ccc(N6CCN(C)CC6)cc5)[nH]c34)CC2)no1
JEG-3
  Potency: inactive
OV90
  Potency: inactive
SKOV3
  Potency: inactive
[1]; HiBiT
  Potency: 8.83 µM (active)
[1]; Viability
  Potency: 11.1 µM (active)

## COC(=O)Nc1ccc(-c2nc(N3CCOCC3)c3cnn(C4CCN(Cc5cccnc5)CC4)c3n2)cc1
OV90
  Potency: 4.47 µM (active)
PA-1
  Potency: 15.8 µM (active)
SKOV3
  Potency: 2 µM (active)
Tov-21-G
  Potency: 2.82 µM (active)

## Nc1cccc(-c2cc3c(Oc4cccc(O)c4)ncnc3[nH]2)c1
JEG-3
  Potency: inactive
SKOV3
  Potency: 3.98 µM (active)

## c1ccc2c(CCNc3ccc(Nc4ccncc4)cc3)c[nH]c2c1
JEG-3
  Potency: inactive
PA-1
  Potency: 10 µM (active)
Tov-21-G
  Potency: inactive
[1]; HiBiT
  activity change, negative = inhibition: 19.8%
[1]; Viability
  activity change, negative = inhibition: -28.3%

## CCS(=O)(=O)c1cccc(-c2cc(C(=O)NC3CCN(C)CC3)c(C)c3[nH]c4ncc(C)cc4c23)c1
JEG-3
  Potency: 8.91 µM (active)
PA-1
  Potency: 1.26 µM (active)
SKOV3
  Potency: 5.62 µM (active)
Tov112D
  Potency: 2 µM (active)
[1]; HiBiT
  Potency: 2.79 µM (active)

## COc1ccc(-c2cc3c(C)nc(N)nc3n(C3CCC(OCCO)CC3)c2=O)cn1 (stereo not drawn)
OV90
  Potency: 2 µM (active)
PA-1
  Potency: 2.51 µM (active)
SKOV3
  Potency: 1.26 µM (active)
Tov-21-G
  Potency: 6.31 µM (active)

## C=CCn1c(=O)c2cnc(Nc3ccc(N4CCN(C)CC4)cc3)nc2n1-c1cccc(C(C)(C)O)n1
JEG-3
  Potency: 3.55 µM (active)
PA-1
  Potency: 1.58 µM (active)
SKOV3
  Potency: 0.447 µM (active)
Tov-21-G
  Potency: 0.631 µM (active)
Tov112D
  Potency: 2 µM (active)

## COc1cc(C(=O)N2CCC(N3CCN(C)CC3)CC2)ccc1Nc1ncc2c(n1)N(C)c1ccccc1C(=O)N2C
JEG-3
  Potency: inactive
OV90
  Potency: inactive
SKOV3
  Potency: 8.91 µM (active)
[1]; Viability
  activity change, negative = inhibition: -1.11%

## COC(=O)C1=C(C)NC(C)=C(C(=O)OCCN2CCN(C(c3ccccc3)c3ccccc3)CC2)C1c1cccc([N+](=O)[O-])c1 (stereo not drawn)
JEG-3
  Potency: inactive
OV90
  Potency: inactive
Tov-21-G
  Potency: inactive
Tov112D
  Potency: inactive
[2]; at 45.9 µM (top of the series), tumour line B
  activity, negative = cell killing: -14.4%
[2]; tumour line A
  Potency: 3.16 µM (active)
[2]; tumour line C
  Potency: 16.4 µM (active)
[2]; tumour line D
  Potency: 15.8 µM (active)
